The results in this text go back to PubChem BioAssay (NCATS).

Several values for one entry are separate records, joined by “and”; a condition that tells them apart may be missing. Identical values can stand only once. Results filed as inconclusive are left out. More than one record can exist for a structure, and the calls need not agree. Activity calls are given as the source filed them. Unless noted, calls follow the shape of the dose curve; as a rule, active = well fitted curve in the direction sought with a large enough effect; inconclusive = small, poorly fitted or top-dose-only effect, or another doubt; inactive = no such curve, though single readings can be large; an effect the other way counts as inactive or inconclusive.

A short description of test [1]: Primary qHTS for inhibitors of nuclear receptor binding SET domain protein 2 (NSD2) in an isogenic RCH-ACV NSD2 p.E1099K mutant (9B) (AID 1645876). Also: nearly all actives have a fitted effect of over 70% in size. Also: potency is read from the fitted curve at half-maximal effect. For orientation: qHTS replaces the single test concentration by a dilution series.
Test [2] is described as follows: Primary qHTS for inhibitors of nuclear receptor binding SET domain protein 2 (NSD2) in an RCH-ACV wild type WT cells (2C) (AID 1645877). Also: nearly all actives have a fitted effect of over 70% in size. Also: potency is read from the fitted curve at half-maximal effect.
The target of test [3] is Rap guanine nucleotide exchange factor 3 (Homo sapiens) (UniProt O95398). The test can be described thus: Confirmatory qHTS for antagonist of cAMP-regulated guanine nucleotide exchange factor 3 (EPAC1) (AID 1645880).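 Also: plate controls were DMSO only for no effect and full effect of the ATA control for full effect; nearly all actives have a fitted effect of over 55% in size.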 An outline of the steps:
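Released BODIPY-GDP fluoresces less than Rap1-bound BODIPY-GDP; the signal is followed at 480/540 nm at 5-min intervals over 30 min, after 5 min at room temperature. Reactions contain 100 nM EPAC1, 250 nM RAP1B-BODIPY-GDP and 50 uM GDP; results are normalized to ATA and DMSO.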

The target is the same in test [4]. The test can be described thus: Confirmatory qHTS for agonist of cAMP-regulated guanine nucleotide exchange factor 3 (EPAC1) (AID 1645881). Also: nearly all actives have a fitted effect of over 75% in size. Also: potency is read from the fitted curve at half-maximal effect.
The target in test [5] is Rap guanine nucleotide exchange factor 4 (Homo sapiens) (UniProt Q8WZA2). The test is described as follows: Confirmatory qHTS for agonist of cAMP-regulated guanine nucleotide exchange factor 4 (EPAC2) (AID 1645884).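 Also: nucleotide exchange releases bodipy-GDP from Rap1 and this lowers its fluorescence; nearly all actives have a fitted effect of over 65% in size.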 Also: potency is read from the fitted curve at half-maximal effect.
For test [6] the target is unchanged. The test can be described thus: Confirmatory qHTS for antagonist of cAMP-regulated guanine nucleotide exchange factor 4 (EPAC2) (AID 1645885). Also: nearly all actives have a fitted effect of over 25% in size. Also: potency is read from the fitted curve at half-maximal effect. As to activity change, negative = inhibition: % is scaled to controls: 0 for no effect and ±100 for the full control effect.
Test [7] has as its target Rap guanine nucleotide exchange factor 3 (Homo sapiens) (UniProt O95398). The test can be described thus: Counterscreen qHTS for antagonist of cAMP-regulated guanine nucleotide exchange factor 3 (EPAC1) (AID 1645888). Also: % of control where 0% means no effect. An outline of the steps: (§1)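 Rap1B-BODIPY-GDP 250 nM + GDP 50 uM; cpds 7-pt, final 9.74 nM–152 uM (activator mode) or from 7.32 nM upwards (inhibitor mode); RT; FI 480/540 nm at 5 and 30 min, then ± cAMP, reread.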
On the technique in general: The purpose of a counterscreen is to sort out artefacts and off-target activity.

Test [8] shares this target. The test is described as follows: Counterscreen qHTS for agonist of cAMP-regulated guanine nucleotide exchange factor 3 (EPAC1) (AID 1645889). Also: potency is read from the fitted curve at half-maximal effect; nearly all actives have a fitted effect of over 40% in size. An outline of the steps: as §1
In another test the target is Papain (Carica papaya) (UniProt P00784). The test is described as follows: Primary qHTS assay for inhibitors of the protease papain (AID 1645873).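 Also: papain turnover of Z-FR-AMC read as the AMC fluorescence gain over 10 min.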 Also: potency is read from the fitted curve at half-maximal effect. As to activity change, negative = inhibition: % is scaled to controls: 0 for no effect and ±100 for the full control effect.
Test [9] addresses Catechol O-methyltransferase (Homo sapiens) (UniProt P21964). The test can be described thus: Confirmatory Screen for Target Class Profiling of Small Molecule Inhibitors of Methyltransferases (AID 1745852; calls by dose curve; as to activity change, negative = inhibition: % is scaled to controls: 0 for no effect and ±100 for the full control effect). The note with it: MTase-Glo luminescence, SAH detection, recombinant enzyme; measured here: COMT max response; stronger effect = lower value.
For test [10], the target named is Guanidinoacetate N-methyltransferase (Homo sapiens) (UniProt Q14353). The description is as above. The note with it: MTase-Glo luminescence, SAH detection, recombinant enzyme; activity change, negative = inhibition: at 57.3 µM (top of the series).
Test [11] concerns the target Nicotinamide N-methyltransferase (Homo sapiens) (UniProt P40261). Described as above. The note with it: MTase-Glo luminescence, SAH detection, recombinant enzyme; measured here: NNMT max response; stronger effect = lower value.
For test [12], the target named is Phenylethanolamine N-methyltransferase (Homo sapiens) (UniProt P11086). The description is as above. The note with it: MTase-Glo luminescence, SAH detection, recombinant enzyme; measured here: PNMT max response; stronger effect = lower value.
Test [13] can be described thus: NCATS anti-infectives library activity on the primary C. elegans qHTS viability assay (AID 1745855; calls by dose curve; also: potency is read from the fitted curve at half-maximal effect). An outline of the steps: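 Titration-based screen in worms: eggs hatched overnight in M9, L1 larvae fed TOP10 capsules in S medium with compound, incubated 21 °C for 7 days; fluorescent objects gated by size and intensity at days 0, 3 and 7.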
Test [14] in a line: NCATS anti-infectives library activity on HEK293 viability as a counter-qHTS vs the C. elegans viability qHTS (AID 1745854). Also: % is scaled to controls: 0 for no effect and ±100 for the full control effect. An outline of the steps:
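CellTiter-Glo luminescence, read on a CCD imager, scored viability of HEK293 cells after 24 hr compound exposure at 37C. Library tested in several concentrations, 1:5 steps, up to 41.7 uM; digitonin served as control.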

Rap guanine nucleotide exchange factor 4 (Homo sapiens), sequence (Q8WZA2 whole entry, looked up): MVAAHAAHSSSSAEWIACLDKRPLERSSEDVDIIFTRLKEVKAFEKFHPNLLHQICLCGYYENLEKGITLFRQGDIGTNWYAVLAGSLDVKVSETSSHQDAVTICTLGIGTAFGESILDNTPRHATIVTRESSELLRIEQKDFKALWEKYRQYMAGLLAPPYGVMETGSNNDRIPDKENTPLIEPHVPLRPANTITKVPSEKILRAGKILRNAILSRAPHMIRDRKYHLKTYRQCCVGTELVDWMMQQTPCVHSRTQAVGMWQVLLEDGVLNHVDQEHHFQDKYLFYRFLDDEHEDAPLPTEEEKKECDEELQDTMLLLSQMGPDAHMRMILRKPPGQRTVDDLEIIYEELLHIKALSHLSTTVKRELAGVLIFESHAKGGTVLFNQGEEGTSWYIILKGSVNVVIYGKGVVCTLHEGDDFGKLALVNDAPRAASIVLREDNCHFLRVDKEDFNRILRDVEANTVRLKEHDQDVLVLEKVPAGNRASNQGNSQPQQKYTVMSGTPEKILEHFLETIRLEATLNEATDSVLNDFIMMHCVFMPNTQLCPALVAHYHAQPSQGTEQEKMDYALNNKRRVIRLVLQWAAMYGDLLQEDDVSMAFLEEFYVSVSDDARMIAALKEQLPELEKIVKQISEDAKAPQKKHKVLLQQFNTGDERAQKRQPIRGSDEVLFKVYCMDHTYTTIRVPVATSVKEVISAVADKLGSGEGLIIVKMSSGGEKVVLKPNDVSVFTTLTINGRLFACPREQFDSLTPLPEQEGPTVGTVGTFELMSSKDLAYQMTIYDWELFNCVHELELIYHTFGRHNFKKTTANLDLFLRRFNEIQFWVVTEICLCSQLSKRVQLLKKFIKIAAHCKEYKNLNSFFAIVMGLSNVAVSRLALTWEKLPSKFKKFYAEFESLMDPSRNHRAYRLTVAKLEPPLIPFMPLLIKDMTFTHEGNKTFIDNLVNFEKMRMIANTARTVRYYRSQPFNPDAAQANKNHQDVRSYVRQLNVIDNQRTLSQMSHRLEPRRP
Papain (Carica papaya), sequence (P00784 whole entry, looked up): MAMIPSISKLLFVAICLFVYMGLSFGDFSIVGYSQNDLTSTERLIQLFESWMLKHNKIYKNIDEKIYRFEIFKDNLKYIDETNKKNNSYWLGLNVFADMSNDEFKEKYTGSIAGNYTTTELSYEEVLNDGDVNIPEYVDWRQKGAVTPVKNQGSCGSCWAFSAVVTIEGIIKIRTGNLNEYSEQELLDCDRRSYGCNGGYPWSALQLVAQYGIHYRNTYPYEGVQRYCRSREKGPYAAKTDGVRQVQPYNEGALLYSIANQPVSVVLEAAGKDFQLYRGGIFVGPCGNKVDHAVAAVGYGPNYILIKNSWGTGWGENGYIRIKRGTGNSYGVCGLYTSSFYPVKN
Rap guanine nucleotide exchange factor 3 (Homo sapiens), sequence (O95398 whole entry, looked up): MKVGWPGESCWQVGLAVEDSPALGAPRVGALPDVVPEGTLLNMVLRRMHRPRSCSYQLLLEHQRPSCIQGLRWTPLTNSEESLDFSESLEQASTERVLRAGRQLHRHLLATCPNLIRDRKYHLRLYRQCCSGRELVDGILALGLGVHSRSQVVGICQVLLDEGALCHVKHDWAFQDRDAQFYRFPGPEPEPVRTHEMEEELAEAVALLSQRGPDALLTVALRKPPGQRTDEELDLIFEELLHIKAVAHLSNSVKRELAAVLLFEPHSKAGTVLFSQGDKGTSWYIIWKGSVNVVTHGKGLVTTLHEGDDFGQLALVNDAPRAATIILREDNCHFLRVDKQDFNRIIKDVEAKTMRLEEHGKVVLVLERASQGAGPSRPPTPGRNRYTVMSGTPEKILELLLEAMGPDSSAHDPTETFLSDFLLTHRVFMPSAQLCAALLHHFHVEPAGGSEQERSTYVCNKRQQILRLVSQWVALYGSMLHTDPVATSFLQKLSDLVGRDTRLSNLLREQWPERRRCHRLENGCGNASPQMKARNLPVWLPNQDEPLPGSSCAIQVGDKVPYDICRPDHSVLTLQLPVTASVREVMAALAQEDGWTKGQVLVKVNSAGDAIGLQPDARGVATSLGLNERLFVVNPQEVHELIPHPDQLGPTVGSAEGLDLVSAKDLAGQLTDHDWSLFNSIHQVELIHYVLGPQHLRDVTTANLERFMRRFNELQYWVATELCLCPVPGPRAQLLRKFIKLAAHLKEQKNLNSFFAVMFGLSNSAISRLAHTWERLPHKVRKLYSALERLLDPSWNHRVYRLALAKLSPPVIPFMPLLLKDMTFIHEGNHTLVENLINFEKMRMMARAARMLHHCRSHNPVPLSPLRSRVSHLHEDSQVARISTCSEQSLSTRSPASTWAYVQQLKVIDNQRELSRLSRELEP
Nicotinamide N-methyltransferase (Homo sapiens), sequence (P40261 whole entry, looked up): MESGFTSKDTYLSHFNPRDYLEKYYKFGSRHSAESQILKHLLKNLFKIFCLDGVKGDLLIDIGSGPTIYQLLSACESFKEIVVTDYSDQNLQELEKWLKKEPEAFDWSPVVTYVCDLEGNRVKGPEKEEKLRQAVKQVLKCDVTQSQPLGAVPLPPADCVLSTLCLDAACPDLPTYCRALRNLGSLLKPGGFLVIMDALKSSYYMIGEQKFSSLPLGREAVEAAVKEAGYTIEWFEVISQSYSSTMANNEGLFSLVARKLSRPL
Phenylethanolamine N-methyltransferase (Homo sapiens), sequence (P11086 whole entry, looked up): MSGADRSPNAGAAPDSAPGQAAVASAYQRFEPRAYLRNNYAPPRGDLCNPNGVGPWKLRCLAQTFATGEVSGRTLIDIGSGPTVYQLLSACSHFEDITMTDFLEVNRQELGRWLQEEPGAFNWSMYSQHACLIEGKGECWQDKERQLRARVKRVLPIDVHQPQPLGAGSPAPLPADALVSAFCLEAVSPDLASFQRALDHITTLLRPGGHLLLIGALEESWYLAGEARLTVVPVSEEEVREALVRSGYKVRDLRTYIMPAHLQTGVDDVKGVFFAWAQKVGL
Catechol O-methyltransferase (Homo sapiens), sequence (P21964 whole entry, looked up): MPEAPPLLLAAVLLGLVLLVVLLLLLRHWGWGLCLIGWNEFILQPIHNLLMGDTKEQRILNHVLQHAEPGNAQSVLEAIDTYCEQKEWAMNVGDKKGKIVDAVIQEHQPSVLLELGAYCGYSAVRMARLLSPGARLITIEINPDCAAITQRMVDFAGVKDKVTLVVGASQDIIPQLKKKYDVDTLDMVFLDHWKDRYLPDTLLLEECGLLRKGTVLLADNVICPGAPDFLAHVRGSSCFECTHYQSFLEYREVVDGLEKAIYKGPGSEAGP

On to `CCOC(=O)Nc1ccc(NCc2ccc(F)cc2)nc1N`, for which the Potency entry in test [1], in test [2], in [4], in [5] and in test [6] was “inactive” throughout. For the same compound, the outcome in test [3] and in test [7] was “inactive” each time. Also, the Potency in test [8] was 4.47 µM (active).
As for `CN1CCN(CCCN2c3ccccc3Sc3ccc(Cl)cc32)CC1`, the Potency result (with Papain (Carica papaya); in test [4]) was “inactive” throughout. In addition, the Potency in [6] was 35 µM (active).
For the compound `COC(=O)Nc1nc2ccc(C(=O)c3cccs3)cc2[nH]1`, the Potency result (in the test with Papain (Carica papaya); in test [4]; in test [5]; in test [6]) was “inactive” in each case. The Potency in [1] was 13.3 nM (active) and 93.4 nM (active); in test [2], 9.4 nM (active) and 66.1 nM (active). Besides, the outcome in test [3] is “inactive”.
Consider `CN(C)C(=O)C(CCN1CCC(O)(c2ccc(Cl)cc2)CC1)(c1ccccc1)c1ccccc1`, for which the values for the activity in test [9], in [11] and in test [12] were -5.52%, -39.1% and -5.06%, respectively. Moreover, the activity change, negative = inhibition in test [10] is 6.23%. In addition, the Potency result in test [13] is “inactive”.
For the compound `OCCN(CCO)c1nc(N2CCCCC2)c2nc(N(CCO)CCO)nc(N3CCCCC3)c2n1`, the Potency entry (with Papain (Carica papaya); in test [6]; in [14]) was “inactive” in each case. The Potency in test [1] was 6.68 µM (active) and inactive; in [2], 6.68 µM (active) and inactive; in [4], 79.3 µM (active) and 70.6 µM (active) and 63 µM (active); in test [5], 79.3 µM (active) and 70.6 µM (active) and 112 µM (active); in [13], 0.816 µM (active). Besides, the outcome in [3] and in test [7] was “inactive” throughout.
For the compound `NCCS(=O)(=O)O`, the Potency entry (with Papain (Carica papaya); in [1]; in test [2]; in test [4]; in [5]; in test [6]) was “inactive” each time. Further, the outcome in [3] is “inactive”.
`CC1(C)O[C@H]2CC(=O)OC[C@]23[C@H]2CC[C@@]4(C)[C@H](c5ccoc5)OC(=O)[C@H]5O[C@]54[C@]2(C)C(=O)C[C@@H]13`: the Potency entry in test [1], in test [2] and in test [14] was “inactive” in each case.
As for `CN(Cc1cnc2nc(N)nc(N)c2n1)c1ccc(C(=O)N[C@@H](CCC(=O)O)C(=O)O)cc1`, the Potency in test [1] was 9.4 nM (active) and 148 nM (active); in [2], 9.4 nM (active) and 148 nM (active).
In the case of `COc1cc2nc(N3CCN(C(=O)C4COc5ccccc5O4)CC3)nc(N)c2cc1OC` (stereo not drawn), the Potency with Papain (Carica papaya) was 25.1 µM (active); in test [13], 23 µM (active). Further, the Potency result in test [14] is “inactive”.
For `CC(C)(Oc1ccc(C2CC2(Cl)Cl)cc1)C(=O)O` (stereo not drawn), the Potency result (with Papain (Carica papaya); in [1]; in [2]; in test [14]) was “inactive” each time.
Regarding `O=C(CCCN1CCC(O)(c2ccc(Cl)cc2)CC1)c1ccc(F)cc1`, the Potency result (with Papain (Carica papaya); in [14]; in [13]) was “inactive” in each case.
With `O=c1[nH]cc(F)c(=O)[nH]1`, the Potency entry (with Papain (Carica papaya); in test [14]) was “inactive” each time. Further, the Potency is 13.2 µM (active) in [1]; 23.7 µM (active) and 14.8 µM (active) in test [2]; 6.48 µM (active) in test [13].
For `CC[C@@]1(O)C(=O)OCc2c1cc1n(c2=O)Cc2cc3c(CN(C)C)c(O)ccc3nc2-1`, the Potency in the test with Papain (Carica papaya) is 28.2 µM (active); in test [1], 16.8 nM (active) and 57.8 nM (active); in test [2], 10.6 nM (active) and 23 nM (active). Also, the outcome in [3] is “inactive”. The Potency entry in test [5] and in [6] was “inactive” throughout.
For the compound `Cn1ccc2cc3c(cc21)CCN3C(=O)Nc1cccnc1`, the Potency entry (with Papain (Carica papaya); in test [1]; in test [2]) was “inactive” throughout. Further, the activity in test [9] is -1.14%; in [11] it was -11.7%; in [12], 1.53%. Besides, the activity change, negative = inhibition in [10] was -1.78%.
